Source: the supplement of paper PMC11732987, “Enantioselective OTUD7B fragment discovery through chemoproteomics screening and high-throughput optimisation” (Communications Chemistry, 2025)

Legend:
Test in all cases: log2 ratio of Biotin-Ahx-Ub-VS probe labelling (compound/DMSO); higher = less target engagement, active = hit call of the paper (q ≤ 0.05, log2 ratio ≤ -1)
Details in all cases: treatment time: 3 h
[1] = compound: CCC1N(CCc2sccc12)C(=O)CCl
How it was run: (§1)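 For activity-based profiling, 495 µg portions of HEK293T lysate in Tris/CHAPS/IGEPAL buffer with protease inhibitors were treated in triplicate with compound at 50 or 200 µM or with DMSO for 3 h. A 1 h incubation with Biotin-Ahx-Ub-VS (0.5 µM final) followed, then NeutrAvidin enrichment, LysC and trypsin digestion and diaPASEF LC-MS/MS. The compound/DMSO base-two log ratios were averaged from median-normalised label-free quantities using an unpaired t-test. Proteins needed at least 2 unique peptides to be included.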

[2] = compound: CN1c2ccccc2C(CS1(=O)=O)NC(=O)CCl
How it was run: as §1

[3] = compound: Cl.ClCC(=O)N1CCc2ncncc2C1
How it was run: as §1

[4] = compound: Cl.Cn1ncc2C(CCCc12)NC(=O)CCl
How it was run: as §1

[5] = compound: ClCC(=O)NC1CCOc2ccccc12
How it was run: as §1

[6] = compound: ClCC(=O)NC1CCCc2ccccc12
How it was run: (§2)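 HEK293T lysate (495 µg per sample, in Tris/CHAPS/IGEPAL buffer with protease inhibitors) was treated in triplicate with compound over a concentration series or DMSO for 3 h, then with Biotin-Ahx-Ub-VS (0.5 µM final) for 1 h. Labelled DUBs were NeutrAvidin-enriched, digested with LysC and trypsin, and run by diaPASEF LC-MS/MS. Spectronaut label-free protein quantities were global-median-normalised. Values are average log2 ratios compound/DMSO from an unpaired t-test, using proteins with ≥2 unique peptides.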

[7] = compound: ClCC(=O)N[C@@H]1CCCc2ccccc12
How it was run: as §2

[8] = compound: ClCC(=O)N[C@H]1CCCc2ccccc12
How it was run: as §2

[9] = compound: CCC1N(CCc2cc(OC)c(Cl)cc12)C(=O)CCl
How it was run: as §1

[10] = compound: CCCC1N(CCc2cc(OC)c(OC)cc12)C(=O)CCl
How it was run: as §1

[11] = compound: CN(Cc1cccc(Br)c1)C(=O)CCl
How it was run: as §1

[12] = compound: CN(Cc1cccc(OCc2ccccc2C)c1)C(=O)CCl
How it was run: as §1

[13] = compound: CN(Cc1ccccc1)C(=O)CCl
How it was run: as §1

[14] = compound: COc1ccc(CN(C)C(=O)CCl)cc1
How it was run: as §1

[15] = compound: COc1cccc(CN(CCCc2ccccc2)C(=O)CCl)c1
How it was run: as §1

[16] = compound: ClCC(=O)N1CCc2cc(Cl)c(Cl)cc2C1
How it was run: as §1

[17] = compound: ClCC(=O)N1CCc2nc(ncc2C1)-c1ccccc1
How it was run: as §1

[18] = compound: ClCC(=O)N1CCc2nocc2C1
How it was run: as §1

[19] = compound: ClCC(=O)N1CCc2scc(Br)c2C1
How it was run: as §1

[20] = compound: ClCC(=O)NC(C1CCCC1)c1cccs1
How it was run: as §1

Measured: log2 ratio of Biotin-Ahx-Ub-VS probe labelling

USP22 (UniProt Q9UPT9)
Sequence of UniProt Q9UPT9 (Q9UPT9 whole entry): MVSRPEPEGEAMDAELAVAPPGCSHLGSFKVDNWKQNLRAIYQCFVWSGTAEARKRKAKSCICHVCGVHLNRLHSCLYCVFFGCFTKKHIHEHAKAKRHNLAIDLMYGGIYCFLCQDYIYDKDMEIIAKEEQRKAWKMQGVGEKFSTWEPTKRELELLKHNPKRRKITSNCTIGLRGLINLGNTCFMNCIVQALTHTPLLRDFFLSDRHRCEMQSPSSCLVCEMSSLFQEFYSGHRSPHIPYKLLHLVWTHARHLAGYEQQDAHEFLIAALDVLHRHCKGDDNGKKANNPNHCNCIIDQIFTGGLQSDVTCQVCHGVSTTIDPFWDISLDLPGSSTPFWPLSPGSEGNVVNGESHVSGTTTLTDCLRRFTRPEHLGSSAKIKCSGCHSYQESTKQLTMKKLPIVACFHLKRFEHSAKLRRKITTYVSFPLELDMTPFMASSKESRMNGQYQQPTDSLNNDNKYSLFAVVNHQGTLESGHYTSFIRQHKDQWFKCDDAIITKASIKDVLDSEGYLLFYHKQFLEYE
inactive: [1]; compound concentration: 50uM -0.0676 | [1]; compound concentration: 200uM -0.0769 | [2]; compound concentration: 50uM -0.0879 | [2]; compound concentration: 200uM -0.227 | [3]; compound concentration: 50uM 0.165 | [3]; compound concentration: 200uM -0.284 | [4]; compound concentration: 50uM 0.167 | [4]; compound concentration: 200uM -0.0888 | [5]; compound concentration: 50uM 0.0839 | [5]; compound concentration: 200uM -0.0221 | [6]; compound concentration: 0.78uM -0.256 | [6]; compound concentration: 1.56uM -0.271 | [6]; compound concentration: 3.13uM -0.269 | [6]; compound concentration: 6.25uM -0.318 | [6]; compound concentration: 12.5uM -0.0891 | [6]; compound concentration: 25uM -0.169 | [6]; compound concentration: 50uM -0.192 | [6]; compound concentration: 100uM -0.263 | [6]; compound concentration: 200uM -0.376 | [7]; compound concentration: 0.78uM -0.254 | [7]; compound concentration: 1.56uM -0.18 | [7]; compound concentration: 3.13uM -0.341 | [7]; compound concentration: 6.25uM -0.0166 | [7]; compound concentration: 12.5uM -0.101 | [7]; compound concentration: 25uM -0.166 | [7]; compound concentration: 50uM -0.259 | [7]; compound concentration: 100uM -0.0453 | [7]; compound concentration: 200uM -0.238 | [8]; compound concentration: 0.78uM -0.107 | [8]; compound concentration: 1.56uM -0.258 | [8]; compound concentration: 3.13uM -0.171 | [8]; compound concentration: 6.25uM -0.0996 | [8]; compound concentration: 12.5uM -0.17 | [8]; compound concentration: 25uM -0.0497 | [8]; compound concentration: 50uM -0.0246 | [8]; compound concentration: 100uM -0.0113 | [8]; compound concentration: 200uM -0.194 | [9]; compound concentration: 50uM -0.141 | [9]; compound concentration: 200uM -0.349 | [10]; compound concentration: 50uM -0.229 | [10]; compound concentration: 200uM -0.475 | [11]; compound concentration: 50uM -0.105 | [11]; compound concentration: 200uM 0.476 | [12]; compound concentration: 50uM -0.278 | [12]; compound concentration: 200uM -0.429 | [13]; compound concentration: 50uM -0.208 | [13]; compound concentration: 200uM -0.176 | [14]; compound concentration: 50uM -0.0376 | [14]; compound concentration: 200uM -0.15 | [15]; compound concentration: 50uM -0.102 | [15]; compound concentration: 200uM -0.225 | [16]; compound concentration: 50uM -0.0223 | [16]; compound concentration: 200uM -0.226 | [17]; compound concentration: 50uM -0.0429 | [17]; compound concentration: 200uM -0.339 | [18]; compound concentration: 50uM 0.0391 | [18]; compound concentration: 200uM -0.233 | [19]; compound concentration: 50uM -0.0943 | [19]; compound concentration: 200uM -0.362 | [20]; compound concentration: 50uM -0.0796 | [20]; compound concentration: 200uM -0.154

UniProt P51784
Sequence of UniProt P51784 (P51784 whole entry): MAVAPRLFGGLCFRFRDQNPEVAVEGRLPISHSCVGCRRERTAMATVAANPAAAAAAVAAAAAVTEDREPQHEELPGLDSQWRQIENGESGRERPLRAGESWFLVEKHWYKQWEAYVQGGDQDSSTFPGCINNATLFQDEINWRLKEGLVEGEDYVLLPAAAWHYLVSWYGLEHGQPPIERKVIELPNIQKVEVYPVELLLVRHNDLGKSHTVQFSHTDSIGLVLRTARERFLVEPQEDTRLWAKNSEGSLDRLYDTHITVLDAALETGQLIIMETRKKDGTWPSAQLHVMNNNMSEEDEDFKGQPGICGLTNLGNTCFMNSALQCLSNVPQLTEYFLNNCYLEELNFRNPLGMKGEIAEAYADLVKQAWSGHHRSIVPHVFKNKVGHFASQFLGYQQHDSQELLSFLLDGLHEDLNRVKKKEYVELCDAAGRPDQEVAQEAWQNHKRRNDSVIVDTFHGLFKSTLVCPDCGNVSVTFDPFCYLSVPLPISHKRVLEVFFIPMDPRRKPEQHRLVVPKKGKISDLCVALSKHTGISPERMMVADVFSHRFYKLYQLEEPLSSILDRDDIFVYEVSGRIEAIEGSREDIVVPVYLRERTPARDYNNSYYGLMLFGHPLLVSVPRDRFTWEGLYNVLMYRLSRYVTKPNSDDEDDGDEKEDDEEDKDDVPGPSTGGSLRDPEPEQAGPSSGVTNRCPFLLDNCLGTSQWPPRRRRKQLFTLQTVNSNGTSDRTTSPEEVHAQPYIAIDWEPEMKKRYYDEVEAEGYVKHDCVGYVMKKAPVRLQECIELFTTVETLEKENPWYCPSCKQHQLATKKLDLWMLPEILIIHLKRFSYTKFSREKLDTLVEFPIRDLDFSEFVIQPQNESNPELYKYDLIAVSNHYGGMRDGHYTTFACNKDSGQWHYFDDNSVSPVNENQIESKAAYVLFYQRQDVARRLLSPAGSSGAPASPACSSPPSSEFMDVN
inactive: [1]; compound concentration: 50uM 0.031 | [1]; compound concentration: 200uM -0.194 | [2]; compound concentration: 50uM -0.0381 | [2]; compound concentration: 200uM -0.118 | [3]; compound concentration: 50uM 0.0396 | [3]; compound concentration: 200uM -0.389 | [4]; compound concentration: 50uM 0.218 | [4]; compound concentration: 200uM 0.132 | [5]; compound concentration: 50uM 0.157 | [5]; compound concentration: 200uM -0.115 | [6]; compound concentration: 0.78uM -0.0264 | [6]; compound concentration: 1.56uM -0.0198 | [6]; compound concentration: 3.13uM -0.0986 | [6]; compound concentration: 6.25uM 0.0318 | [6]; compound concentration: 12.5uM -0.0982 | [6]; compound concentration: 25uM -0.201 | [6]; compound concentration: 50uM 0.0391 | [6]; compound concentration: 100uM -0.0818 | [6]; compound concentration: 200uM -0.0885 | [7]; compound concentration: 0.78uM -0.219 | [7]; compound concentration: 1.56uM -0.052 | [7]; compound concentration: 3.13uM -0.00301 | [7]; compound concentration: 6.25uM -0.0872 | [7]; compound concentration: 12.5uM -0.0816 | [7]; compound concentration: 25uM 0.00546 | [7]; compound concentration: 50uM -0.0574 | [7]; compound concentration: 100uM -0.00104 | [7]; compound concentration: 200uM -0.228 | [8]; compound concentration: 0.78uM -0.0931 | [8]; compound concentration: 1.56uM -0.0394 | [8]; compound concentration: 3.13uM -0.0291 | [8]; compound concentration: 6.25uM 0.0533 | [8]; compound concentration: 12.5uM -0.077 | [8]; compound concentration: 25uM -0.127 | [8]; compound concentration: 50uM -0.0252 | [8]; compound concentration: 100uM -0.0157 | [8]; compound concentration: 200uM -0.158 | [9]; compound concentration: 50uM -0.0453 | [9]; compound concentration: 200uM -0.739 | [10]; compound concentration: 50uM -0.482 | [11]; compound concentration: 50uM 0.019 | [11]; compound concentration: 200uM -0.0885 | [12]; compound concentration: 50uM -0.394 | [12]; compound concentration: 200uM -0.417 | [13]; compound concentration: 50uM -0.135 | [13]; compound concentration: 200uM -0.305 | [14]; compound concentration: 50uM -0.149 | [14]; compound concentration: 200uM -0.291 | [15]; compound concentration: 50uM -0.0998 | [15]; compound concentration: 200uM -0.339 | [16]; compound concentration: 50uM 0.125 | [16]; compound concentration: 200uM -0.807 | [17]; compound concentration: 50uM 0.0941 | [17]; compound concentration: 200uM -0.284 | [18]; compound concentration: 50uM -0.0884 | [18]; compound concentration: 200uM -0.403 | [19]; compound concentration: 50uM -0.0183 | [19]; compound concentration: 200uM -0.573 | [20]; compound concentration: 50uM 0.0513 | [20]; compound concentration: 200uM -0.0659
active: [10]; compound concentration: 200uM -1.44

ATXN3 (UniProt P54252)
Sequence of UniProt P54252 (P54252 whole entry): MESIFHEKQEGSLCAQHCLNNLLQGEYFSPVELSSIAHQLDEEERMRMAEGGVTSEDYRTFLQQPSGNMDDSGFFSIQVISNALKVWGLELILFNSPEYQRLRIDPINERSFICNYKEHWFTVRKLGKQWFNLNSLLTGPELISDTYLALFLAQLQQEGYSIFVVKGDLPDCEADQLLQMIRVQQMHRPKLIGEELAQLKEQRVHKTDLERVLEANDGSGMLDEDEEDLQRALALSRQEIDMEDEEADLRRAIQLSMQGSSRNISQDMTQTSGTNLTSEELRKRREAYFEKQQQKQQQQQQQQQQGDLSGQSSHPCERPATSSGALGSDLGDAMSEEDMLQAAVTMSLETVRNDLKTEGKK
inactive: [1]; compound concentration: 50uM -0.116 | [1]; compound concentration: 200uM -0.483 | [2]; compound concentration: 50uM -0.0445 | [2]; compound concentration: 200uM -0.365 | [3]; compound concentration: 50uM -0.35 | [4]; compound concentration: 50uM 0.199 | [4]; compound concentration: 200uM -0.212 | [5]; compound concentration: 50uM 0.00952 | [5]; compound concentration: 200uM -0.0594 | [6]; compound concentration: 0.78uM -0.108 | [6]; compound concentration: 1.56uM -0.213 | [6]; compound concentration: 3.13uM -0.478 | [6]; compound concentration: 6.25uM -0.165 | [6]; compound concentration: 12.5uM -0.236 | [6]; compound concentration: 25uM -0.301 | [6]; compound concentration: 50uM -0.18 | [6]; compound concentration: 100uM -0.156 | [6]; compound concentration: 200uM -0.285 | [7]; compound concentration: 0.78uM -0.286 | [7]; compound concentration: 1.56uM -0.107 | [7]; compound concentration: 3.13uM -0.24 | [7]; compound concentration: 6.25uM -0.0908 | [7]; compound concentration: 12.5uM -0.0507 | [7]; compound concentration: 25uM -0.218 | [7]; compound concentration: 50uM -0.0106 | [7]; compound concentration: 100uM -0.151 | [7]; compound concentration: 200uM -0.0598 | [8]; compound concentration: 0.78uM -0.183 | [8]; compound concentration: 1.56uM -0.0688 | [8]; compound concentration: 3.13uM -0.152 | [8]; compound concentration: 6.25uM -0.297 | [8]; compound concentration: 12.5uM -0.125 | [8]; compound concentration: 25uM -0.266 | [8]; compound concentration: 50uM -0.171 | [8]; compound concentration: 100uM -0.0739 | [8]; compound concentration: 200uM -0.312 | [9]; compound concentration: 50uM -0.248 | [10]; compound concentration: 50uM 0.126 | [10]; compound concentration: 200uM -0.435 | [11]; compound concentration: 50uM -0.252 | [11]; compound concentration: 200uM -0.624 | [12]; compound concentration: 50uM -0.719 | [13]; compound concentration: 50uM -0.361 | [13]; compound concentration: 200uM -0.872 | [14]; compound concentration: 50uM -0.229 | [14]; compound concentration: 200uM -0.842 | [15]; compound concentration: 50uM -0.391 | [15]; compound concentration: 200uM -0.729 | [16]; compound concentration: 50uM -0.915 | [17]; compound concentration: 50uM -0.221 | [18]; compound concentration: 50uM -0.325 | [19]; compound concentration: 50uM -0.485 | [20]; compound concentration: 50uM 0.0786 | [20]; compound concentration: 200uM -0.141
active: [3]; compound concentration: 200uM -1.37 | [9]; compound concentration: 200uM -1.54 | [12]; compound concentration: 200uM -1.1 | [16]; compound concentration: 200uM -2.63 | [17]; compound concentration: 200uM -1.26 | [18]; compound concentration: 200uM -1.08 | [19]; compound concentration: 200uM -1.78
